Columns and labels:
Experiment in all cases: PBM binding z-score (relative to random genomic background probes); higher = stronger binding; sequences stand for … in GC…GCGATTGACAGCGTAGAATGAAGG
[1] = tested on: RARb homodimer (NR concentration 270 nM)
Method in brief: (§1)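 Binding z-scores take random background probes as their reference. They come from custom Agilent 4×180K protein-binding microarrays incubated 1 h with ligand-free nuclear receptor dimers, with antibodies against each partner (one per run) detecting binding. Scanned fluorescence was regression-normalized.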

[2] = tested on: RARg:RXRa (NR concentration 270 nM, RXRa partner concentration 90 nM)
Method in brief: as §1

[3] = tested on: RARg homodimer (NR concentration 270 nM)
Method in brief: as §1

[4] = tested on: RXRa DBDmut IVT, anti-RXR (DBD mutation: RXRa K156A/R161A, NR concentration 90 nM)
Method in brief: as §1

[5] = tested on: RXRa homodimer (NR concentration 180 nM)
Method in brief: as §1

[6] = tested on: THRa:RXRa (NR concentration 90 nM, RXRa partner concentration 90 nM)
Method in brief: as §1

[7] = tested on: THRa homodimer (NR concentration 90 nM)
Method in brief: as §1

[8] = tested on: VDR homodimer (NR concentration 270 nM)
Method in brief: as §1

CAAACTAGGTCACGAAAGGTGAAAGTCGAATGAC
PBM binding z-score [1]: 4.73 | PBM binding z-score [2]: 5.68 | PBM binding z-score [3]: 6.37 | PBM binding z-score [4]: 1.59 | PBM binding z-score [5]: 5.25 | PBM binding z-score [6]: 4.82 | PBM binding z-score [7]: 1.92 | PBM binding z-score [8]: 0.591

ATACCAAGGTGATCGTGAGGTGGTTGATACTAAC
PBM binding z-score [1]: 0.533 | PBM binding z-score [2]: 0.588 | PBM binding z-score [3]: 0.258 | PBM binding z-score [4]: -0.212 | PBM binding z-score [5]: 0.48 | PBM binding z-score [6]: 1.61 | PBM binding z-score [7]: 0.979 | PBM binding z-score [8]: 0.166

TTACCAAGGTGAAATGTCGTTGATGCACGCCTTG
PBM binding z-score [1]: 0.644 | PBM binding z-score [2]: 0.864 | PBM binding z-score [3]: 0.648 | PBM binding z-score [4]: 0.115 | PBM binding z-score [5]: 1.16 | PBM binding z-score [6]: 1.82 | PBM binding z-score [7]: 0.71 | PBM binding z-score [8]: -0.183

GCTTGTAGATCAAGGTTAAGGAAGACTAAGCTAA
PBM binding z-score [1]: 0.296 | PBM binding z-score [2]: 0.309 | PBM binding z-score [3]: 0.222 | PBM binding z-score [4]: -0.171 | PBM binding z-score [5]: 0.702 | PBM binding z-score [6]: 1.25 | PBM binding z-score [7]: -0.259 | PBM binding z-score [8]: -0.459

TCTGCTAGGTCAACGACGGTCAGCTAATCTGCTA
PBM binding z-score [1]: 3.74 | PBM binding z-score [2]: 4.42 | PBM binding z-score [3]: 5.58 | PBM binding z-score [4]: 1.13 | PBM binding z-score [5]: 2.74 | PBM binding z-score [6]: 3.48 | PBM binding z-score [7]: 0.555 | PBM binding z-score [8]: -0.198

TAGCCTAGGACAGATCGGGCCAGTATACGCTATA
PBM binding z-score [1]: -0.402 | PBM binding z-score [2]: -0.336 | PBM binding z-score [3]: 0.0371 | PBM binding z-score [4]: -1.01 | PBM binding z-score [5]: -0.257 | PBM binding z-score [6]: 0.511 | PBM binding z-score [7]: -0.623 | PBM binding z-score [8]: -0.922

TCGAGTAGGTTAGTCGGCGCATTCAGCCAACATA
PBM binding z-score [1]: -0.408 | PBM binding z-score [2]: -0.412 | PBM binding z-score [3]: -0.662 | PBM binding z-score [4]: -0.0124 | PBM binding z-score [5]: -0.244 | PBM binding z-score [6]: -0.542 | PBM binding z-score [7]: -0.648 | PBM binding z-score [8]: -0.26

TCATATATGTAATACAGGTGAAAGTCGGCATCTA
PBM binding z-score [1]: 0.413 | PBM binding z-score [2]: 0.595 | PBM binding z-score [3]: 0.586 | PBM binding z-score [4]: 1.59 | PBM binding z-score [5]: 1.13 | PBM binding z-score [6]: 0.578 | PBM binding z-score [7]: 0.0633 | PBM binding z-score [8]: 0.192

ATCTCTAGGTAAGACTCAGTCCAGTGAAGAACGC
PBM binding z-score [1]: 0.112 | PBM binding z-score [2]: 0.208 | PBM binding z-score [3]: 0.132 | PBM binding z-score [4]: 0.459 | PBM binding z-score [5]: 0.144 | PBM binding z-score [6]: 0.31 | PBM binding z-score [7]: 0.282 | PBM binding z-score [8]: 0.336

AGTCAAAGTTCACTCGGTAACGTAAGATTCAGCT
PBM binding z-score [1]: 3.89 | PBM binding z-score [2]: 4.91 | PBM binding z-score [3]: 5.79 | PBM binding z-score [4]: 4.02 | PBM binding z-score [5]: 3.83 | PBM binding z-score [6]: 1.79 | PBM binding z-score [7]: -0.0176 | PBM binding z-score [8]: 4.11

TAGCCTAGGTCATGCGGGCCGGTATAGTGTCGGC
PBM binding z-score [1]: 2.61 | PBM binding z-score [2]: 3.71 | PBM binding z-score [3]: 4.32 | PBM binding z-score [4]: 0.444 | PBM binding z-score [5]: 3.02 | PBM binding z-score [6]: 2.97 | PBM binding z-score [7]: 0.888 | PBM binding z-score [8]: 0.344

TCATATAGGTAAATGCTATGTGAAAGTCCGATCT
PBM binding z-score [1]: -0.22 | PBM binding z-score [2]: 0.473 | PBM binding z-score [3]: 0.452 | PBM binding z-score [4]: 1.17 | PBM binding z-score [5]: 0.894 | PBM binding z-score [6]: 0.0535 | PBM binding z-score [7]: 0.0976 | PBM binding z-score [8]: 0.435

AGTCAAGGTTCACTAGGTAACGTAAGATTCAGCT
PBM binding z-score [1]: 1.85 | PBM binding z-score [2]: 2.74 | PBM binding z-score [3]: 2.72 | PBM binding z-score [4]: 3.92 | PBM binding z-score [5]: 2.57 | PBM binding z-score [6]: 1.8 | PBM binding z-score [7]: 0.553 | PBM binding z-score [8]: 3.78

GATACAGTGTCAGCTAGAGGCCAGAGTATGGAAA
PBM binding z-score [1]: 1.01 | PBM binding z-score [2]: 2.09 | PBM binding z-score [3]: 0.824 | PBM binding z-score [4]: -0.492 | PBM binding z-score [5]: 0.242 | PBM binding z-score [6]: 0.131 | PBM binding z-score [7]: -0.254 | PBM binding z-score [8]: -0.198

CCAGACAGCTGAGAAGGTAACTCAGCCTCGATTA
PBM binding z-score [1]: -0.378 | PBM binding z-score [2]: -0.436 | PBM binding z-score [3]: -0.0751 | PBM binding z-score [4]: -0.0865 | PBM binding z-score [5]: -0.206 | PBM binding z-score [6]: -0.157 | PBM binding z-score [7]: -0.306 | PBM binding z-score [8]: -0.494

TAGCCTAGGTCATGGGCCAGTAAACCACGCGAAC
PBM binding z-score [1]: 2.99 | PBM binding z-score [2]: 4.38 | PBM binding z-score [3]: 5.19 | PBM binding z-score [4]: 0.473 | PBM binding z-score [5]: 3.77 | PBM binding z-score [6]: 3.25 | PBM binding z-score [7]: 1.12 | PBM binding z-score [8]: 0.514

CGAACTAGGTCACAACAGGACAGTGAAGGATGAT
PBM binding z-score [1]: 3.02 | PBM binding z-score [2]: 4.09 | PBM binding z-score [3]: 4.79 | PBM binding z-score [4]: 1.63 | PBM binding z-score [5]: 2.91 | PBM binding z-score [6]: 4.09 | PBM binding z-score [7]: 1.16 | PBM binding z-score [8]: 0.27

ATCTCTAGGTAAGACTCAGTTCAGCGAAGAACGC
PBM binding z-score [1]: 0.706 | PBM binding z-score [2]: 0.274 | PBM binding z-score [3]: 0.294 | PBM binding z-score [4]: 0.439 | PBM binding z-score [5]: 0.4 | PBM binding z-score [6]: 0.927 | PBM binding z-score [7]: 0.802 | PBM binding z-score [8]: 1.48

AGTCGAAGTTCACTAGGTAACGTAAGATTCAGCT
PBM binding z-score [1]: 1.74 | PBM binding z-score [2]: 2.29 | PBM binding z-score [3]: 2.93 | PBM binding z-score [4]: 3.45 | PBM binding z-score [5]: 1.6 | PBM binding z-score [6]: 1.05 | PBM binding z-score [7]: -0.0118 | PBM binding z-score [8]: 2.7

GCTTACGGGTCAAAGGTTATATCATGAATAGAAT
PBM binding z-score [1]: 3.32 | PBM binding z-score [2]: 6.74 | PBM binding z-score [3]: 4.71 | PBM binding z-score [4]: 2.66 | PBM binding z-score [5]: 9.55 | PBM binding z-score [6]: 4.12 | PBM binding z-score [7]: 0.113 | PBM binding z-score [8]: 2.09

ATCGAAAGGTCGAAGATGAGTATACCCACCCGAA
PBM binding z-score [1]: 2.11 | PBM binding z-score [2]: 3.48 | PBM binding z-score [3]: 3.4 | PBM binding z-score [4]: 1.35 | PBM binding z-score [5]: 3.68 | PBM binding z-score [6]: 1.56 | PBM binding z-score [7]: -0.0753 | PBM binding z-score [8]: 0.844

CCTGCTAGGTCATGGTCAACTAATCTACAGTATG
PBM binding z-score [1]: 3.37 | PBM binding z-score [2]: 4.23 | PBM binding z-score [3]: 5.18 | PBM binding z-score [4]: 1.75 | PBM binding z-score [5]: 2.88 | PBM binding z-score [6]: 3.26 | PBM binding z-score [7]: 1.41 | PBM binding z-score [8]: 0.335

ATCGAAAGGTCGTGAGCTGAGTATACAGAAAGGC
PBM binding z-score [1]: 2.17 | PBM binding z-score [2]: 4.41 | PBM binding z-score [3]: 3.74 | PBM binding z-score [4]: 0.921 | PBM binding z-score [5]: 5.11 | PBM binding z-score [6]: 2.31 | PBM binding z-score [7]: -0.456 | PBM binding z-score [8]: 0.299

GATACAGGGTCAGCTAGAGGCCAGAGCATGGAAA
PBM binding z-score [1]: 3.06 | PBM binding z-score [2]: 6.77 | PBM binding z-score [3]: 4.51 | PBM binding z-score [4]: 1.31 | PBM binding z-score [5]: 4.26 | PBM binding z-score [6]: 3.01 | PBM binding z-score [7]: 0.132 | PBM binding z-score [8]: 0.805

CAAACTAAGTCAAAGGTCAAAGTCGAGCCAACCA
PBM binding z-score [1]: 4.68 | PBM binding z-score [2]: 6.82 | PBM binding z-score [3]: 5.86 | PBM binding z-score [4]: 2.2 | PBM binding z-score [5]: 8.46 | PBM binding z-score [6]: 3.74 | PBM binding z-score [7]: 0.739 | PBM binding z-score [8]: 2.93

GCAGCCAGGTGAAACGCAGGTAACTCAGGGTGGC
PBM binding z-score [1]: -0.292 | PBM binding z-score [2]: 0.262 | PBM binding z-score [3]: -0.109 | PBM binding z-score [4]: -0.94 | PBM binding z-score [5]: 0.157 | PBM binding z-score [6]: 1.68 | PBM binding z-score [7]: -0.396 | PBM binding z-score [8]: -0.939

TCTAGGTGGTCACGGAGGTCACACACGACGGGTA
PBM binding z-score [1]: 4.44 | PBM binding z-score [2]: 5.09 | PBM binding z-score [3]: 5.12 | PBM binding z-score [4]: 0.895 | PBM binding z-score [5]: 4.95 | PBM binding z-score [6]: 3.62 | PBM binding z-score [7]: 2.2 | PBM binding z-score [8]: 3.08

TCATATAGGTAAATGCTAGGTGACAGTCCGATCT
PBM binding z-score [1]: 0.444 | PBM binding z-score [2]: 0.642 | PBM binding z-score [3]: 0.401 | PBM binding z-score [4]: 1.28 | PBM binding z-score [5]: 0.653 | PBM binding z-score [6]: 1.4 | PBM binding z-score [7]: 0.389 | PBM binding z-score [8]: 0.525
